Experimental findings from paper PMC11006913 are described below.

Common to all, as to assay: PBM; 200 nM protein, PBS
What all share (settings): dsDNA, one strand shown

Assay [1] has as its target T1, SIX6 (Homo sapiens, UniProt O95475 114-200, L167I).
T1 sequence: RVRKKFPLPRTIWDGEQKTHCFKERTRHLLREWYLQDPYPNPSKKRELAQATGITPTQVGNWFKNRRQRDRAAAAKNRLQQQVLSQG

The target of assay [2] is T2, SIX6 (Homo sapiens, UniProt O95475 114-200, L143V).
T2 sequence: T1 sequence with L30V, I54L

For assay [3], the target named is T3, SIX6 (Homo sapiens, UniProt O95475 114-200, H141N).
T3 sequence: T1 sequence with H28N, I54L

In assay [4] the target is T4, SIX6 (Homo sapiens, UniProt O95475 114-200, T165P).
T4 sequence: T1 sequence with T52P, I54L

Assay [5] addresses T5, SIX6 (Homo sapiens, UniProt O95475 114-200, L167M).
T5 sequence: T1 sequence with I54M

In assay [6] the target is T6, SIX6 (Homo sapiens, UniProt O95475 114-200, L143M).
T6 sequence: T1 sequence with L30M, I54L

For assay [7], the target named is T7, SIX6 (Homo sapiens, UniProt O95475 114-200, L143I).
T7 sequence: T1 sequence with L30I, I54L

Assay [8] has as its target T8, SIX6 (Homo sapiens, UniProt O95475 114-200, T165G).
T8 sequence: T1 sequence with T52G, I54L

Assay [9] deals with T9, SIX6 (Homo sapiens, UniProt O95475 114-200, T139Q).
T9 sequence: T1 sequence with T26Q, I54L

The target of assay [10] is T10, SIX6 (Homo sapiens, UniProt O95475 114-200, T165A).
T10 sequence: T1 sequence with T52A, I54L

Assay [11] deals with T11, SIX6 (Homo sapiens, UniProt O95475 114-200, L167V).
T11 sequence: T1 sequence with I54V

The target of assay [12] is T12, SIX6 (Homo sapiens, UniProt O95475 114-200).
T12 sequence: T1 sequence with I54L

Assay [13] deals with T13, SIX6 (Homo sapiens, UniProt O95475 114-200, T165I).
T13 sequence: T1 sequence with T52I, I54L

Positions count from the first letter of the chain named.

Take GATATCCC: the binding signal in assay [1] was 11.1 upbm affinity estimate (log intensity, higher = more binding, comparable within an allelic series); in [2], 10.2 upbm affinity estimate (log intensity, higher = more binding, comparable within an allelic series); in assay [3], 11.1 upbm affinity estimate (log intensity, higher = more binding, comparable within an allelic series); in assay [4] it was 9.49 upbm affinity estimate (log intensity, higher = more binding, comparable within an allelic series); in assay [5], 10.8 upbm affinity estimate (log intensity, higher = more binding, comparable within an allelic series); in assay [6], 11 upbm affinity estimate (log intensity, higher = more binding, comparable within an allelic series). Moreover, the binding signal in assay [7] was 10.2 upbm affinity estimate (log intensity, higher = more binding, comparable within an allelic series); in assay [8], 11.2 upbm affinity estimate (log intensity, higher = more binding, comparable within an allelic series); in assay [9], 11.1 upbm affinity estimate (log intensity, higher = more binding, comparable within an allelic series); in assay [10], 11 upbm affinity estimate (log intensity, higher = more binding, comparable within an allelic series); in assay [11] it was 11 upbm affinity estimate (log intensity, higher = more binding, comparable within an allelic series); in assay [12] it was 11 upbm affinity estimate (log intensity, higher = more binding, comparable within an allelic series). Also, in assay [13], the binding signal was 11 upbm affinity estimate (log intensity, higher = more binding, comparable within an allelic series).

Regarding GATATCTA, the binding signal is 11.1 upbm affinity estimate (log intensity, higher = more binding, comparable within an allelic series) in assay [1]; 10.4 upbm affinity estimate (log intensity, higher = more binding, comparable within an allelic series) in assay [2]; 11.1 upbm affinity estimate (log intensity, higher = more binding, comparable within an allelic series) in [3]; 9.98 upbm affinity estimate (log intensity, higher = more binding, comparable within an allelic series) in [4]; 10.8 upbm affinity estimate (log intensity, higher = more binding, comparable within an allelic series) in [5]; 10.9 upbm affinity estimate (log intensity, higher = more binding, comparable within an allelic series) in [6]. For the same sequence, the binding signal was 10.3 upbm affinity estimate (log intensity, higher = more binding, comparable within an allelic series) in assay [7]; 11.1 upbm affinity estimate (log intensity, higher = more binding, comparable within an allelic series) in assay [8]; 11 upbm affinity estimate (log intensity, higher = more binding, comparable within an allelic series) in assay [9]; 11 upbm affinity estimate (log intensity, higher = more binding, comparable within an allelic series) in [10]; 10.9 upbm affinity estimate (log intensity, higher = more binding, comparable within an allelic series) in assay [11]; 10.9 upbm affinity estimate (log intensity, higher = more binding, comparable within an allelic series) in assay [12]. In [13], the binding signal is 10.9 upbm affinity estimate (log intensity, higher = more binding, comparable within an allelic series).

GAGTATCA: the binding signal in assay [1] is 11.2 upbm affinity estimate (log intensity, higher = more binding, comparable within an allelic series); in assay [2], 10.2 upbm affinity estimate (log intensity, higher = more binding, comparable within an allelic series); in assay [3], 11.3 upbm affinity estimate (log intensity, higher = more binding, comparable within an allelic series); in assay [4], 9.54 upbm affinity estimate (log intensity, higher = more binding, comparable within an allelic series); in [5], 10.6 upbm affinity estimate (log intensity, higher = more binding, comparable within an allelic series); in [6] it was 10.9 upbm affinity estimate (log intensity, higher = more binding, comparable within an allelic series). Besides, the binding signal in assay [7] was 10.3 upbm affinity estimate (log intensity, higher = more binding, comparable within an allelic series); in assay [8], 11.3 upbm affinity estimate (log intensity, higher = more binding, comparable within an allelic series); in assay [9] it was 11.2 upbm affinity estimate (log intensity, higher = more binding, comparable within an allelic series); in assay [10], 11.2 upbm affinity estimate (log intensity, higher = more binding, comparable within an allelic series); in assay [11], 11 upbm affinity estimate (log intensity, higher = more binding, comparable within an allelic series); in [12], 10.9 upbm affinity estimate (log intensity, higher = more binding, comparable within an allelic series). Moreover, in assay [13], the binding signal was 11.1 upbm affinity estimate (log intensity, higher = more binding, comparable within an allelic series).

For ATGTATCA, the binding signal in [1] was 11.4 upbm affinity estimate (log intensity, higher = more binding, comparable within an allelic series); in [2] it was 10.6 upbm affinity estimate (log intensity, higher = more binding, comparable within an allelic series); in assay [3], 11.5 upbm affinity estimate (log intensity, higher = more binding, comparable within an allelic series); in [4] it was 10.1 upbm affinity estimate (log intensity, higher = more binding, comparable within an allelic series); in [5] it was 11 upbm affinity estimate (log intensity, higher = more binding, comparable within an allelic series); in assay [6], 11.2 upbm affinity estimate (log intensity, higher = more binding, comparable within an allelic series). Further, the binding signal is 10.6 upbm affinity estimate (log intensity, higher = more binding, comparable within an allelic series) in assay [7]; 11.5 upbm affinity estimate (log intensity, higher = more binding, comparable within an allelic series) in assay [8]; 11.3 upbm affinity estimate (log intensity, higher = more binding, comparable within an allelic series) in [9]; 11.4 upbm affinity estimate (log intensity, higher = more binding, comparable within an allelic series) in assay [10]; 11.2 upbm affinity estimate (log intensity, higher = more binding, comparable within an allelic series) in assay [11]; 11.2 upbm affinity estimate (log intensity, higher = more binding, comparable within an allelic series) in assay [12]. The binding signal in assay [13] is 11.3 upbm affinity estimate (log intensity, higher = more binding, comparable within an allelic series).

For the sequence ATGATACG, the binding signal in [1] was 11.2 upbm affinity estimate (log intensity, higher = more binding, comparable within an allelic series); in assay [2], 10.3 upbm affinity estimate (log intensity, higher = more binding, comparable within an allelic series); in [3], 11.2 upbm affinity estimate (log intensity, higher = more binding, comparable within an allelic series); in assay [4] it was 9.78 upbm affinity estimate (log intensity, higher = more binding, comparable within an allelic series); in assay [5], 10.6 upbm affinity estimate (log intensity, higher = more binding, comparable within an allelic series); in assay [6] it was 11 upbm affinity estimate (log intensity, higher = more binding, comparable within an allelic series). Moreover, the binding signal in assay [7] was 10.4 upbm affinity estimate (log intensity, higher = more binding, comparable within an allelic series); in [8], 11.3 upbm affinity estimate (log intensity, higher = more binding, comparable within an allelic series); in assay [9], 11.2 upbm affinity estimate (log intensity, higher = more binding, comparable within an allelic series); in assay [10], 11.1 upbm affinity estimate (log intensity, higher = more binding, comparable within an allelic series); in assay [11], 11 upbm affinity estimate (log intensity, higher = more binding, comparable within an allelic series); in [12], 11 upbm affinity estimate (log intensity, higher = more binding, comparable within an allelic series). Besides, the binding signal in assay [13] is 10.9 upbm affinity estimate (log intensity, higher = more binding, comparable within an allelic series).
